The results in this text go back to PubChem BioAssay (EPA / NIEHS).

What is called AC50 is the midpoint of the concentration-response curve, whichever way the signal moves.

A short description of experiment [1]: ATG_CRE_CIS: Attagene CIS-FACTORIAL HepG2 Assay for human cAMP Responsive Element (CRE) binding protein 3 (AID 2282926). As to conditions: HepG2 CRE cis-reporter, Attagene multiplexed mRNA; actives raise or lower the signal. An outline of the steps: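 Capillary electrophoresis of 6-FAM-labelled, HpaI-digested PCR products quantified reporter transcripts. These came from HepG2 transiently transfected with cis-element reporters and exposed to test chemicals for 24 hours, with DMSO defining baseline activity.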

In experiment [2] the target is CCAAT/enhancer-binding protein beta (Homo sapiens) (UniProt P17676). In words: ATG_C_EBP_CIS: Attagene CIS-FACTORIAL HepG2 Assay for human CCAAT/Enhancer Binding Protein (C/EBP) beta (AID 2282927). As to conditions: HepG2 Attagene cis-factorial transcription factor reporter; actives raise or lower the signal. Summed up: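 Endogenous transcription factor activity in human liver HepG2 cells is inferred from induction of a CEBPB-linked reporter mRNA. Exposure lasts 24 h; activity is fitted in both directions relative to DMSO.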
CCAAT/enhancer-binding protein beta (Homo sapiens), sequence (P17676 whole entry, looked up): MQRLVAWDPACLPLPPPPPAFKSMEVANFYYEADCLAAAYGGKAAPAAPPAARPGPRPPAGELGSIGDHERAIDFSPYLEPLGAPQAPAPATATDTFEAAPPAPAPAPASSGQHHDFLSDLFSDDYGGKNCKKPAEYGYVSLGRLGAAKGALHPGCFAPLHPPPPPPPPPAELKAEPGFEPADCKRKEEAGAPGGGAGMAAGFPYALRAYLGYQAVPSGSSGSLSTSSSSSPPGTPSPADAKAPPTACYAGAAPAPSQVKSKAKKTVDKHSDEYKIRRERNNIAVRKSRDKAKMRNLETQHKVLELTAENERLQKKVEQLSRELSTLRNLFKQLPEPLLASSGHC

Experiment [3] can be described thus: ATG_CMV_CIS: Attagene CIS-FACTORIAL HepG2 Assay for human CMV (Internal Marker) (AID 2282928).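 Also: endpoint acts as a background internal control marker rather than a target.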 Conditions: HepG2 CMV promoter reporter, transcription factor profiling; actives raise or lower the signal. An outline of the steps: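 Readout: fluorescent reporter cDNA fragments separated by capillary electrophoresis after RT-PCR and HpaI cut. Cells: HepG2 carrying transfected cis-promoter reporter constructs, dosed 24 h. Endpoint serves as background internal-marker control, fit bidirectionally versus DMSO.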

A short description of experiment [4]: ATG_DR4_LXR_CIS: Attagene CIS-FACTORIAL HepG2 Assay for human Liver X Receptor (LXR), DR4 submotif (AID 2282929). As to conditions: HepG2 Attagene DR4 cis-reporter, mRNA transcription; actives raise or lower the signal. Summed up: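 Readout: reporter transcript fluorescence after RT-PCR and capillary electrophoresis, fitted bidirectionally against DMSO controls. Human HepG2 liver cells carried transiently transfected multiplexed reporter constructs; endogenous transcription factor activity measured 24 h post-dosing.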

Experiment [5] concerns the target Aryl hydrocarbon receptor (Homo sapiens) (UniProt P35869). In words: ATG_Ahr_CIS: Attagene CIS-FACTORIAL HepG2 Assay for human Aryl Hydrocarbon Receptor (Ahr) (AID 2282930). As to conditions: HepG2 AhR cis-factorial reporter transcription; actives raise or lower the signal. Summed up: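 Transient MRTU transfection of HepG2 → 24 h compound exposure → total RNA, oligo(dT) RT → PCR, 6-FAM extension, HpaI cut → CE fluorescence. DMSO = baseline; bidirectional curve fit.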

Experiment [6] is described as follows: ATG_AP_1_CIS: Attagene CIS-FACTORIAL HepG2 Assay for human Activator Protein 1 (AP-1) (AID 2282931). Conditions: HepG2 Attagene cis-factorial AP-1 reporter mRNA; actives raise or lower the signal. Summed up:
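Reporter transcripts were measured 24 h after dosing by RT-PCR and capillary electrophoresis of fluorescent fragments. Cells: HepG2 carrying transfected cis-regulated reporter constructs reading endogenous factor activity. Gain or loss fitted against DMSO.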

Experiment [7] in a line: ATG_AP_2_CIS: Attagene CIS-FACTORIAL HepG2 Assay for human Activator Protein 2 (AP-2) (AID 2282932). As to conditions: HepG2 AP-2 cis-reporter, Attagene transcription factor profiling; actives raise or lower the signal. Summed up:
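Transiently transfected HepG2 cells are exposed to chemical for 24 h. Reporter transcripts are then measured as fluorescence following RT-PCR and capillary separation, and gain- or loss-of-signal is fitted relative to DMSO.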

A short description of experiment [8]: ATG_BRE_CIS: Attagene CIS-FACTORIAL HepG2 Assay for human Bone Morphogenetic Protein (BMP) Response Element (BRE) (AID 2282933). As to conditions: HepG2 BMP response element reporter, Attagene transcription factor profiling; actives raise or lower the signal. Summed up: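 Endogenous transcription factor activity at a BMP response element was monitored in transfected HepG2 cells 24 h after dosing. Fluorescent RT-PCR products were resolved by capillary electrophoresis, and activity was fitted in both directions versus DMSO.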

Experiment [9] concerns the target Retinoic acid receptor alpha (Homo sapiens) (UniProt P10276). The experiment is described as follows: ATG_DR5_RAR_CIS: Attagene CIS-FACTORIAL HepG2 Assay for human Retinoic Acid Receptor Alpha (RARE), DR5 submotif (AID 2282934).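 As to AC50: reporter responds to endogenous RAR alpha beta and gamma in HepG2 not RARA alone.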 Conditions: HepG2 Attagene cis-factorial RARE DR5 reporter, mRNA; actives raise or lower the signal. Summed up:
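Transient MRTU transfection of HepG2; 24 h compound treatment; TriZol RNA, oligo(dT) RT, PCR, FAM labelling, capillary electrophoresis. Bidirectional fit vs DMSO. Endogenous TF activity at DR5 RARE.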

For experiment [10], the target named is Transcription factor E2F1 (Homo sapiens) (UniProt Q01094). In words: ATG_E2F_CIS: Attagene CIS-FACTORIAL HepG2 Assay for human E2F Transcription Factor 1 (AID 2282935). As to conditions: HepG2 Attagene cis-reporter, E2F reporter RNA transcripts; actives raise or lower the signal. Summed up: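 Fluorescent RT-PCR products, digested with HpaI for 2 h at 37 C, are separated by capillary electrophoresis. Source RNA comes from transfected HepG2 cultures treated for 24 h.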
Transcription factor E2F1 (Homo sapiens), sequence (Q01094 whole entry, looked up): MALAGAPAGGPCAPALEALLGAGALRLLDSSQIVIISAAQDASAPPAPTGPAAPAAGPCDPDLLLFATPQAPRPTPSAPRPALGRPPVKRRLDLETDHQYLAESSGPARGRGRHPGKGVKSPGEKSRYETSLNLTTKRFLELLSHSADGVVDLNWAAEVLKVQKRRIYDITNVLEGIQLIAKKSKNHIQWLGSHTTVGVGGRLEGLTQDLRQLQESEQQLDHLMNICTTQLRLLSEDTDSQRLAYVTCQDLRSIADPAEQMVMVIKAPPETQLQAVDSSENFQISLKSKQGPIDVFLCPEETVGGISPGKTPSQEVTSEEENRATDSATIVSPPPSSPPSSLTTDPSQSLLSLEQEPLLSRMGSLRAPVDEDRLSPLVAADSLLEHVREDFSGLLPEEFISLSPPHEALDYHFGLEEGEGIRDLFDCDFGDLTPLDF

Experiment [11] in a line: ATG_M_61_CIS: Attagene CIS-FACTORIAL HepG2 Assay for M61 Transcription Factor (Internal Marker) (AID 2282937). Conditions: HepG2 Attagene CIS-FACTORIAL M61 internal marker reporter; actives raise or lower the signal. An outline of the steps: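 Readout: fluorescent reporter mRNA fragments resolved by capillary electrophoresis after RT-PCR. Transiently transfected human HepG2 cells carried MRTU constructs reporting endogenous TF activity; 24 h chemical exposure; gain or loss of signal fitted relative to DMSO.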

A short description of experiment [12]: ATG_EGR_CIS: Attagene CIS-FACTORIAL HepG2 Assay for human Early Growth Response 1 (EGR1) (AID 2282938). Conditions: HepG2 Attagene CIS-FACTORIAL EGR reporter mRNA; actives raise or lower the signal. Summed up:
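Read-out: fluorescent reporter-mRNA fragments resolved by capillary electrophoresis after RT-PCR, 24 h post-dose in transiently transfected HepG2. Endogenous transcription-factor activity reported via cis-element-regulated reporter units; gain or loss fitted relative to DMSO.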

A short description of experiment [13]: ATG_M_19_CIS: Attagene CIS-FACTORIAL HepG2 Assay for M19 Transcription Factor (Internal Marker) (AID 2282939). As to conditions: HepG2 Attagene CIS-FACTORIAL M19 internal marker reporter; actives raise or lower the signal. Summed up:
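Background-control endpoint from a multiplexed HepG2 reporter panel. Cells carrying cis-regulated reporter constructs are treated 24 h, then reporter transcripts are amplified, fluorescently labelled and sized by capillary electrophoresis. DMSO defines baseline.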

A short description of experiment [14]: ATG_ERE_CIS: Attagene CIS-FACTORIAL HepG2 Assay for Estrogen Response Element (ERE) (AID 2282940). Conditions: HepG2 ERE cis-reporter, Attagene RNA transcript; actives raise or lower the signal. Summed up:
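Cells used were human hepatoma HepG2, transfected with multiple reporter transcription units under cis-regulatory promoters. Reporter mRNA, read 24 h post-dosing via fluorescent RT-PCR products on capillary electrophoresis, was fitted bidirectionally relative to DMSO.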

Experiment [15] is described as follows: ATG_Ets_CIS: Attagene CIS-FACTORIAL HepG2 Assay for human Erythroblast Transformation Specific (ETS) (AID 2282941). As to conditions: HepG2 ETS cis-reporter transcription, actives raise or lower the signal. Summed up:
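RT-PCR/capillary electrophoresis fluorescence read-out of reporter mRNA; HepG2 transient multi-reporter transfection; 24 h compound exposure; gain or loss of signal fitted bidirectionally relative to DMSO.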

Experiment [16] addresses Hepatocyte nuclear factor 3-beta (Homo sapiens) (UniProt Q9Y261). The experiment is described as follows: ATG_FoxA2_CIS: Attagene CIS-FACTORIAL HepG2 Assay for human Forkhead box A2 (FOXA2) (AID 2282942). Conditions: HepG2 cis-reporter transcription factor activity, 24 h; actives raise or lower the signal. Summed up:
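Readout: fluorescent reporter transcripts resolved by capillary electrophoresis after RT-PCR. Transiently transfected HepG2, 24 h compound exposure, endogenous TF activity at cis promoter elements. Gain or loss of signal fitted relative to DMSO.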

Experiment [17] is described as follows: ATG_GATA_CIS: Attagene CIS-FACTORIAL HepG2 Assay for human GATA Binding Protein (AID 2282944). Conditions: HepG2 GATA cis-element reporter, Attagene multiplex mRNA; actives raise or lower the signal. Summed up: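 Endogenous transcription factor activity was captured through cis-promoter-driven reporters in transfected HepG2 cells. After 24 h exposure, reporter transcripts were quantified by RT-PCR with fluorescent capillary electrophoresis, and responses fitted both directions against DMSO.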

Experiment [18] in a line: ATG_GLI_CIS: Attagene CIS-FACTORIAL HepG2 Assay for human Zinc Finger Protein GLI1 (AID 2282945). As to conditions: HepG2, Attagene cis-factorial reporter mRNA, GLI element; actives raise or lower the signal. Summed up:
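Bidirectional curve fits relative to DMSO, using reporter mRNA levels from RT-PCR plus capillary electrophoresis. Cells were HepG2 transiently carrying cis-regulated reporter constructs, harvested 24 h after dosing.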

Experiment [19] can be described thus: ATG_FoxO_CIS: Attagene CIS-FACTORIAL HepG2 Assay for human Forkhead box O (FoxO) (AID 2282943). Conditions: HepG2 Attagene cis-reporter, FoxO element, mRNA; actives raise or lower the signal. An outline of the steps: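 HepG2, transient MRTU transfection (cis element, endogenous TFs). Dose 24 h. TriZol RNA → oligo(dT) RT → PCR → 6-FAM primer extension → HpaI cut → CE. Gain/loss vs DMSO.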

“And” between values parts separate entries of the source, which are not always exact repeats. Equal entries are not always repeated. More than one record can exist for a structure, and the calls need not agree. The source made the active and inactive calls. The calls were made as follows: active = hit-call score of the fitted dose curve at least 0.9, where 1 is the maximum; inactive = score below 0.9.

Hepatocyte nuclear factor 3-beta (Homo sapiens), sequence (Q9Y261 whole entry, looked up): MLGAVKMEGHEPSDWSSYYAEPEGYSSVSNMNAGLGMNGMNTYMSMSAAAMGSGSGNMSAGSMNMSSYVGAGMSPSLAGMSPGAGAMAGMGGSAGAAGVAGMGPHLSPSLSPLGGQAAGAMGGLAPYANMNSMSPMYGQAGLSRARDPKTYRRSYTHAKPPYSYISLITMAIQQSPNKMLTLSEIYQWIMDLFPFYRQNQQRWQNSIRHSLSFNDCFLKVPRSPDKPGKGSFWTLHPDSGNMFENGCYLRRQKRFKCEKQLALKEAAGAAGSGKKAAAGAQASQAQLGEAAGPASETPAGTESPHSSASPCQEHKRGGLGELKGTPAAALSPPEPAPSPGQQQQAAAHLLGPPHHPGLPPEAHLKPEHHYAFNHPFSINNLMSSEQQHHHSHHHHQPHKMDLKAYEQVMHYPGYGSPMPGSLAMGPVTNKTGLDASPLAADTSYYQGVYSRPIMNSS
Retinoic acid receptor alpha (Homo sapiens), sequence (P10276 whole entry, looked up): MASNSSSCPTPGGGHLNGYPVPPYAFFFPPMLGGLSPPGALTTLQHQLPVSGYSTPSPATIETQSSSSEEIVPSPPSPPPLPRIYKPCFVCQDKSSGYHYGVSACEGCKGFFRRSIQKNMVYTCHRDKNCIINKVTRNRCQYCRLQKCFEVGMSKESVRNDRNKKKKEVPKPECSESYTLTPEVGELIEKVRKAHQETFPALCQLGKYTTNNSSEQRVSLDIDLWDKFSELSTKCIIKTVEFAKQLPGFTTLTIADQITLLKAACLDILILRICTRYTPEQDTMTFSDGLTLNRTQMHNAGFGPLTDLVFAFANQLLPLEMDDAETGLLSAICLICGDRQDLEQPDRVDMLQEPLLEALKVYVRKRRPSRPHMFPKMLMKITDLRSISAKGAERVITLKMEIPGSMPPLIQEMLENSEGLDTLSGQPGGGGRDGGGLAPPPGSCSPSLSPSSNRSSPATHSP
Aryl hydrocarbon receptor (Homo sapiens), sequence (P35869 whole entry, looked up): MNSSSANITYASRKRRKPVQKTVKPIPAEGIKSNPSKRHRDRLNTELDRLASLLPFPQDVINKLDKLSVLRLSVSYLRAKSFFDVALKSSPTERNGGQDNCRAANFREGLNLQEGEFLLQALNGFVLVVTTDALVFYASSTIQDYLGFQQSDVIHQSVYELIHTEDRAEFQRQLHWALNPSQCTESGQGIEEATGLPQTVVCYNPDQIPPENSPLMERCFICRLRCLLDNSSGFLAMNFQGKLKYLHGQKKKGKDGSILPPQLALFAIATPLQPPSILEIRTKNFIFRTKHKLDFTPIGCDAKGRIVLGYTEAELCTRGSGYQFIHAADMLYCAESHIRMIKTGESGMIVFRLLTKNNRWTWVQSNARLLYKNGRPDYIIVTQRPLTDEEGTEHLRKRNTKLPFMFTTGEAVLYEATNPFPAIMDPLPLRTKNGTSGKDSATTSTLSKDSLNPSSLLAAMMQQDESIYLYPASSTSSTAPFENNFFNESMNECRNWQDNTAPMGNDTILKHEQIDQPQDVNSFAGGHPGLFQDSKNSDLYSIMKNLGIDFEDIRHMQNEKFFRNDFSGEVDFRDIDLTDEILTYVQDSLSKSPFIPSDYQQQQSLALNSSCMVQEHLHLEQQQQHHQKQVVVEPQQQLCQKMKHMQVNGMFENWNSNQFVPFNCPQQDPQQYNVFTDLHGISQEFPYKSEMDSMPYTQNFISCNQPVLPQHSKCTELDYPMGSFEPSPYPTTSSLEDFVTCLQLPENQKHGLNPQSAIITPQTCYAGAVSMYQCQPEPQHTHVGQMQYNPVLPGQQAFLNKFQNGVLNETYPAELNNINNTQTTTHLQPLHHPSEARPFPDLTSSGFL

With `COCC(C)OCC(C)OCC(C)O` (configuration not stated), the compound was called inactive in experiment [1], in [2], in experiment [3], in experiment [4], in [5] and in experiment [6]. Also, the call in [7], in [8], in [9], in [10], in [11] and in experiment [12] was inactive. Further, the result in experiment [13], in [14], in experiment [15], in experiment [16], in experiment [17] and in experiment [18] was inactive.
In the case of `Cc1ncc(CO)c(CO)c1O`, the call in [1], in experiment [2], in experiment [3], in experiment [4], in experiment [5] and in experiment [6] was inactive. The compound was classed as inactive in [7], in experiment [8], in experiment [10], in experiment [11], in experiment [12] and in experiment [13]. The result in experiment [15], in experiment [16], in experiment [17] and in experiment [18] was inactive.
`CCCC(=O)OCCC(C)C`: the compound was called inactive in [1], in experiment [2], in experiment [3], in experiment [4], in experiment [5] and in experiment [6]. Also, the compound was classed as inactive in experiment [7], in experiment [8], in experiment [9], in experiment [10], in experiment [11] and in experiment [12]. Also, the outcome in experiment [13], in experiment [14], in [16], in [19], in experiment [17] and in [18] was inactive. Besides, the AC50 in [15] was 26.8 µM (active).
As to `CC(C)(c1cc(Br)c(O)c(Br)c1)c1cc(Br)c(O)c(Br)c1`, the half-maximal activity concentration (AC50) in experiment [1] is 46 µM (active) and 44.2 µM (active); in [3] it was 53.3 µM (active) and 58.5 µM (active); in experiment [4], 12.5 µM (active) and 13.9 µM (active); in experiment [6], 58.4 µM (active) and 53.2 µM (active); in experiment [7], 55.8 µM (active); in experiment [8] it was 46.6 µM (active). Further, the half-maximal activity concentration (AC50) in experiment [9] is 25.6 µM (active) and 14.2 µM (active); in experiment [12] it was 47.1 µM (active) and 37.6 µM (active); in [17], 58.1 µM (active); in experiment [18], 49.8 µM (active) and 50.8 µM (active). Moreover, the outcome in experiment [2], in [7], in experiment [8], in experiment [10], in experiment [11] and in [13] was inactive. Further, the compound was classed as inactive in [15], in [16] and in experiment [17].
